Screening data from PubChem BioAssay.
POLH inh: inhibitors of human DNA polymerase eta; Q9Y253; recombinant Pol eta, fluorescent DNA replication assay; Potency, µM (top dose mostly 114 µM), without a hit: at the highest dose activity change, negative = inhibition, usual class: inhibitors; actives 1.2% (n = 390,000); AID 588591; note: potency is the fitted concentration of half-maximal effect; % is set by controls: 0 for no effect and ±100 for the full control effect
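Pol eta (10 nM) was preincubated with compounds for 15 min at room temperature, after which fluorescent replication substrate (50 nM final) was added to start the reaction. Fluorescence was read kinetically at 0 and 10 min.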
POLB inh: inhibitors of human DNA polymerase beta; Pol beta primer extension/strand displacement, fluorescence kinetic; AID 485314; P06746; actives 1.3% (n = 340,000); Potency, µM (top dose mostly 114 µM), for inactives: at the top dose activity change, negative = inhibition, most hits filed as inhibitors; note: potency is the fitted concentration of half-maximal effect; % is set by controls: 0 for no effect and ±100 for the full control effect
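Curves were derived by four-parameter Hill fits of normalized qHTS data. The kinetic fluorescent primer-extension read was taken at 0 and 10 min after 50 nM substrate, following a 15 min room-temperature preincubation of 10 nM enzyme with compounds.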
Pol iota inh: DNA polymerase iota (human) inhibition | Pol iota fluorescent replication assay, 10 min | Potency, µM (titrated, usually from 115 µM), for inactives: at the top dose activity, negative = inhibition, usual class: inhibitors | actives 1% (n = 390,000) | AID 588590; note: potency is the fitted concentration of half-maximal effect
Target sequence (Q9UNA4 whole entry, looked up): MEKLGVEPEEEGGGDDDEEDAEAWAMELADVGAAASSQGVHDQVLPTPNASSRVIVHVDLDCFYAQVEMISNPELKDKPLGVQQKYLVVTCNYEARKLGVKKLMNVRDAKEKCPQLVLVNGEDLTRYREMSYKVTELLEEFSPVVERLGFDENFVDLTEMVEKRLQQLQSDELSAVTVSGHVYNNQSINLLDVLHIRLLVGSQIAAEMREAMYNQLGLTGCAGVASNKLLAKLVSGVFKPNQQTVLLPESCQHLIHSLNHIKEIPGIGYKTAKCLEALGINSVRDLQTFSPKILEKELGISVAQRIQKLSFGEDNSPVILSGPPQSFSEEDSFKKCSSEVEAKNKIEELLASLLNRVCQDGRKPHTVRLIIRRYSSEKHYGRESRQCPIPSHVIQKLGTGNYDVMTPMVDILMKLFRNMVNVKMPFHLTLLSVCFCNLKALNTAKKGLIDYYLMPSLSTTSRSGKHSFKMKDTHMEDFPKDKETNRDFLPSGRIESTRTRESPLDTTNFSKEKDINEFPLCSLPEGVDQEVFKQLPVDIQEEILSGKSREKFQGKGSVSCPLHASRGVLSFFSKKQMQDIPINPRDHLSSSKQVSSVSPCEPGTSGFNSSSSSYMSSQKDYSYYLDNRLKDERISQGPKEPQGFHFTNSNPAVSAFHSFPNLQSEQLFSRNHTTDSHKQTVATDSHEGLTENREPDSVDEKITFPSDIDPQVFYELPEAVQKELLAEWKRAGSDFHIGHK
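Pol iota at 10 nM preincubated 15 min with compounds at room temperature; reaction started with fluorescent substrate, 50 nM final. Fluorescence read kinetically at 0 and 10 min; buffer-only wells as negative control.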
ALOX12 inh: blocks human arachidonate 12S-lipoxygenase | P18054 | purified 12hLO, xylenol orange hydroperoxide absorbance | Potency, µM (highest dose often 108 µM), inactives show at the highest dose activity change, negative = inhibition, actives largely listed as inhibitors | actives 1.1% (n = 580,000) | AID 1671190; note: potency is the fitted concentration of half-maximal effect; % is set by controls: 0 for no effect and ±100 for the full control effect
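Purified human 12hLO at 150 nM in 25 mM Hepes, 0.01% Triton X-100, pH 7.0, preincubated 15 min at room temperature with compound. Reaction started with 40 uM arachidonic acid, 30 min at room temperature. Hydroperoxide measured by Fe-xylenol orange, 573/405 nm absorbance ratio.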
Pol kappa inh: blocks human DNA polymerase kappa activity; Q9UBT6; purified Pol kappa, fluorescent DNA synthesis assay, 10 min; Potency, µM (titrated, usually from 107 µM), without a hit: at the highest dose activity, negative = inhibition, usual class: inhibitors; actives 0.53% (n = 400,000); AID 588579; note: potency is the fitted concentration of half-maximal effect; % is set by controls: 0 for no effect and ±100 for the full control effect
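Enzyme at 10 nM met test compounds for 15 min at room temperature. Substrate addition (50 nM final) began the reaction, which was monitored by fluorescence at 0 and 10 min.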
PI5P4Ka inh: blocks human PI5P4K alpha kinase activity | actives 1.2% (n = 330,000) | PI5P4Kalpha enzyme, ADP-Glo luminescence, 60 min; hits give low values | max response, % | P48426 | AID 652105; active = max response of -50% or lower; inconclusive = between -30% and -50%; inactive = -30% or higher; note: value at the top dose of about 77 µM; % is set by controls: 0 for no effect and ±100 for the full control effect
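PI5P4Kalpha ADP-Glo assay; 5 microM ATP final; 60 min RT reaction; HEPES pH 7.4/EGTA/CHAPS, 5% DMSO; controls lacking substrate or enzyme; luminescent end-point.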
An asterisk follows results filed as active; [ ] = another dose, or the depositor's remark. The list is not random: actives were taken first. Their share in the collection is about 2.9%. Unless noted, calls come from the whole dose curve; as a rule, active = well fitted inhibition curve with a large enough effect; inconclusive = small, poorly fitted or top-dose-only effect, or another doubt; inactive = no such curve, though single readings can be large or run the other way.

COc1ccccc1CNc1nc2ccccc2nc1NS(=O)(=O)c1ccc(Cl)cc1 was read as ALOX12 inh 58%.
CC(=O)Nc1ccccc1-c1c(C)nn2c1N(C(=O)Cc1ccccc1)CCC2 was read as ALOX12 inh 6%[176 µM].
Screening O=C(OCc1cc(=O)n2c(n1)sc1ccccc12)c1ccc(O)cc1 returned POLH inh inconclusive, POLB inh 10µM*, Pol iota inh -5%, ALOX12 inh -25%, Pol kappa inh -10% and PI5P4Ka inh -6.
For Cc1cccc(NC(=O)CSc2ccc(-c3ccco3)nn2)c1C the results were POLH inh 5%, POLB inh inconclusive, Pol iota inh 13µM*, ALOX12 inh -23%, Pol kappa inh inconclusive and PI5P4Ka inh -2.
Screening COc1cc2cc(C(=O)NCC(=O)Nc3ccc4c(c3)OCO4)[nH]c2c(OC)c1OC returned ALOX12 inh 15%.
Screening Cc1ccc(-c2csc(NC(=O)c3ccc(C)o3)n2)cc1 returned POLH inh -21%, POLB inh -29%, Pol iota inh 13%, ALOX12 inh -24%, Pol kappa inh -23% and PI5P4Ka inh 0.
`Cc1ccc2nc(C)c(C(=O)N(C)CC(=O)NC(C)(C)C)cc2c1` gave ALOX12 inh 27%.
For Cc1nc(Nc2ccc(NC(=O)c3cccs3)cc2)cc(N2CCOCC2)n1 the results were ALOX12 inh 12%.
For NC(=O)c1c(NC(=O)c2ccc(F)cc2)sc2c1CCC2 the results were POLH inh -21%, POLB inh -4%, Pol iota inh 15%, ALOX12 inh 18µM*, Pol kappa inh -10% and PI5P4Ka inh -22.
For CC1CCN(C(=O)C(=O)N2CCN(c3nc(-c4ccco4)c4c(c3C#N)CCCC4)CC2)CC1 the results were ALOX12 inh 32µM*.
Cc1ccc(CN(C)C(=O)Cn2cnc3c2c(=O)n(C)c(=O)n3C)o1 was read as ALOX12 inh -32%.
Screening C/C(=C/C(=O)C(F)(F)F)N1CCc2ccccc2C1 returned ALOX12 inh 18%.
Screening CNC(=S)N/N=C1\CC(c2ccccc2)Oc2ccccc21 (centres undefined) returned POLH inh -23%, POLB inh 9%, Pol iota inh 105%, ALOX12 inh 40µM*, Pol kappa inh -7% and PI5P4Ka inh 0.
Screening CCOC(=O)C1(Cc2ccc(OC)cc2)CCN(C(=O)C2=CCCC2)CC1 returned POLH inh -17%, POLB inh 14%, Pol iota inh 15%, ALOX12 inh 5%, Pol kappa inh 6% and PI5P4Ka inh -94*.
Screening N=C1C(c2nc3ccccc3c(=O)[nH]2)=C(O)CN1c1ccc(Cl)cc1Cl returned ALOX12 inh -12%.
`O=C(Cc1n[nH]c(=O)c2ccccc12)NCC(=O)NC1CC1` gave ALOX12 inh 10%.
Screening Cc1ccc(-n2c(=S)[nH]c3sc4c(c3c2=O)CCc2ccccc2-4)cc1 returned POLH inh -12%, POLB inh 15%[57.1 µM], Pol iota inh 26%, ALOX12 inh inconclusive, Pol kappa inh -4% and PI5P4Ka inh -18.
For COc1ccc(C=C2C(=O)c3ccccc3C2=O)cc1O the results were POLH inh -30%, POLB inh -5%, Pol iota inh 18µM*, ALOX12 inh -10%, Pol kappa inh -8% and PI5P4Ka inh -60*.
For Cc1cc(=O)oc2cc(OCC(=O)N3CCCc4ccccc43)ccc12 the results were POLH inh -7%, POLB inh -2%, Pol iota inh 11%, ALOX12 inh 46%, Pol kappa inh 4% and PI5P4Ka inh -2.
`Cc1cc2nc(-c3ccc(SCc4ccccc4C#N)nc3)[nH]c2cc1C` gave POLH inh 3%, POLB inh 3%, Pol iota inh inconclusive, ALOX12 inh 4% and Pol kappa inh -14%.
`Cc1csc(NC(=O)/C=C/c2ccc3c(c2)OCO3)n1` gave POLH inh -6%, POLB inh 14%, Pol iota inh 6%, ALOX12 inh 1%, Pol kappa inh 2% and PI5P4Ka inh 5.
For Cc1ccc(/C(=N/Nc2nc3ccccc3s2)C2=C(O)c3ccccc3C2=O)cc1 the results were POLH inh inconclusive, POLB inh 3%, Pol iota inh 164%, ALOX12 inh 3.5µM*, Pol kappa inh -3% and PI5P4Ka inh -81*.
`CC(=O)N1CCc2cc(CNC(=O)Nc3cc(Cl)ccc3C)ccc21` gave POLH inh -10%, POLB inh 28µM*, Pol iota inh 12%, ALOX12 inh inconclusive and Pol kappa inh -4%[60.1 µM].
For CCCCCC(O)C=CC1C(O)CC(O)C1CC=CCCCC(=O)O (centres undefined) the results were POLH inh -6%, ALOX12 inh -11% and PI5P4Ka inh 4.
Screening COc1ccc(C(=O)NC(=S)Nc2ccc(S(=O)(=O)Nc3cc(OC)ncn3)cc2)cc1 returned POLH inh -1%, POLB inh 39%, Pol iota inh -2%, ALOX12 inh 10µM*, Pol kappa inh -14% and PI5P4Ka inh 6.
For O=C(N/N=C/c1ccc([N+](=O)[O-])o1)c1cc(-c2ccncc2)nc2ccccc12 the results were POLH inh 89µM*, POLB inh inconclusive, Pol iota inh inconclusive, ALOX12 inh -16% and Pol kappa inh inconclusive.
For Cc1ccccc1CNC(=O)c1ccc(Nc2cc(-c3ccc(F)cc3)ncn2)cc1 the results were ALOX12 inh 49%.
COc1ccc(NC(=O)/C(C#N)=C\c2ccc(Br)o2)cc1 was read as POLH inh inconclusive, POLB inh inconclusive, Pol iota inh 10µM*, ALOX12 inh -22%, Pol kappa inh 79µM* and PI5P4Ka inh -83*.
Screening N[n+]1cccc2ccccc21 returned ALOX12 inh 18µM*.
COc1ccc(-c2csc(NC(=O)CSc3nc(C)nc4sc(C(=O)O)c(C)c34)n2)cc1 was read as POLH inh 22µM*, POLB inh 7.1µM*, Pol iota inh inconclusive, ALOX12 inh inconclusive, Pol kappa inh 32µM* and PI5P4Ka inh inconclusive.
Cc1ccc(NC(=S)NC(=O)C2CCCC2)c(Br)c1 was read as POLH inh -14%, Pol iota inh 17%, ALOX12 inh 35µM*, Pol kappa inh -11% and PI5P4Ka inh 10.
For CC(C)c1ccc(-c2nc3cc(NC(=O)c4cccnc4)ccc3o2)cc1 the results were ALOX12 inh 40µM*.
N#CC(=Cc1ccc(-c2ccccc2)cc1)C(=O)c1ccccc1 was read as ALOX12 inh inconclusive and PI5P4Ka inh -1.
Screening C/C(=N/NC(=O)c1cc(-c2cccc([N+](=O)[O-])c2)n[nH]1)c1cccc(O)c1 returned POLH inh -6%, POLB inh 21%, Pol iota inh -25%, ALOX12 inh -10%, Pol kappa inh 3% and PI5P4Ka inh -1.
Screening Cc1ccc(NS(=O)(=O)c2ccc(C(=O)O)cc2)c(Cl)c1 returned ALOX12 inh -13%.
For CC(C)c1ccc(CCNC(=S)Nc2ccc(Cl)cc2Cl)cc1 the results were ALOX12 inh 14µM*.
